Source: article PMC4336329 (PLoS ONE, 2015)
The campaign covered roughly 310,000 compounds. About 2,200 (0.71%) showed an effect of 50% or more. Effects have a minus sign here. The sample as a whole holds a higher share of strong results than the screen did.

These molecules were tested against human ether-à-go-go-related gene (hERG) potassium channel (human, UniProt Q12809) (assay: primary screen, population patch clamp on CHO cells stably expressing hERG; higher = less effect of the substance).
Description: Briefly, Chinese hamster ovary (CHO) cells stably expressing the hERG channel were dislodged from tissue culture flasks and dispensed into PPC plates. […] During the recording, background leak currents were estimated by a 100 ms step to -80 mV from an initial holding potential of -70 mV and subtracted from the subsequent current measurement. The campaign was conducted in two phases using slight differences in recording protocol. In the first phase, the initial voltage pulse used a 100 ms step to -30 mV from a holding potential of -70 mV, a 2 s conditioning step to +25 mV, and a 2 s test step to -30 mV. During the second phase of the screen, the potential during the conditioning step was raised to +45 mV. In both phases of the campaign, a secondary voltage pulse was applied using the same parameters as the second phase initial pulse. The initial and secondary pulses were applied in the absence of compound, and upon application of 1 μM and 10 μM test concentrations. Small molecule effects on hERG current density were quantified by […].

Sequence of human ether-à-go-go-related gene (hERG) potassium channel (Q12809 whole entry, looked up): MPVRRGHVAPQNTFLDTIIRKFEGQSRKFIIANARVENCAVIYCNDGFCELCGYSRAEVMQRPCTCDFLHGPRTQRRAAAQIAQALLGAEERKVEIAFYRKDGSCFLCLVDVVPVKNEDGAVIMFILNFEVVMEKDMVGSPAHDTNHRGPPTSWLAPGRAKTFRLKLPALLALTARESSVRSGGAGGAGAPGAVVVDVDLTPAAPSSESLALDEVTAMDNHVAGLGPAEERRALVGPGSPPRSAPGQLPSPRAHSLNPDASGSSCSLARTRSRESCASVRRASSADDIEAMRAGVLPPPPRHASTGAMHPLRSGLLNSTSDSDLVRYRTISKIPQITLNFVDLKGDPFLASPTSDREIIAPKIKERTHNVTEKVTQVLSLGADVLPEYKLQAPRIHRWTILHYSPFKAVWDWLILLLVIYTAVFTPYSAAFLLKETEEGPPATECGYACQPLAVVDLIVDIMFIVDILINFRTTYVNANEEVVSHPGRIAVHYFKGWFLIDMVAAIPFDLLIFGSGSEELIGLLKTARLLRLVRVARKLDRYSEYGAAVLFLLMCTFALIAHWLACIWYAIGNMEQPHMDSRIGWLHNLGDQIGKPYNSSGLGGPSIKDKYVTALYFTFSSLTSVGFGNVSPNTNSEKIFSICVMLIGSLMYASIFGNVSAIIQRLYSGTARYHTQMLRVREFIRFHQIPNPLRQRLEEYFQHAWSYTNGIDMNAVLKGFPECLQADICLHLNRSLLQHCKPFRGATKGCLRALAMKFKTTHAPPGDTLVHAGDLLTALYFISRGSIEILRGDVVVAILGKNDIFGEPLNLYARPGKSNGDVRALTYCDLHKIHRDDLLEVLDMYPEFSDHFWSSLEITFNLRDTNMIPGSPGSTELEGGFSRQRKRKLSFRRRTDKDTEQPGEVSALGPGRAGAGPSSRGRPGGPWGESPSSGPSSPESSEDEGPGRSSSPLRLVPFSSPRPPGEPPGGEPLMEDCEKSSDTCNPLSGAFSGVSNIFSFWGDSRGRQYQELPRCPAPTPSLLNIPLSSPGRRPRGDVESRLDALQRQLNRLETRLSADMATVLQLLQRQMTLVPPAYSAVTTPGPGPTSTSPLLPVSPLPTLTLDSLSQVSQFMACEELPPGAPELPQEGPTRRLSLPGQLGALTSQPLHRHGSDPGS

Structure (SMILES) | hERG current change (%, negative = inhibition) at 1uM [%]
CCCCN(C)C(=O)c1cc2c(s1)-c1ccccc1S(=O)(=O)C2 | -6.69
COc1ccccc1N1CCN(CCCNC(=O)Nc2ccccc2)CC1 | -28.8
Cc1cc(Nc2cccc([N+](=O)[O-])c2)c2ccccc2n1 | -36.7
COCc1[nH]nc2c1C(c1ccc(OC)c(OC)c1)C(C#N)=C(N)O2 (stereo not drawn) | 10.6
CSCCC(NS(=O)(=O)c1ccccc1F)C(=O)NCCCn1nc(C)cc1C (stereo not drawn) | -1.95
O=C(CSc1nnc(-c2cccnc2)n1-c1ccc(F)cc1)NCc1ccc2c(c1)OCO2 | -54.5
COc1cc2c(cc1OC)CN(c1nc(CN3CCOCC3)nc3sc4c(c13)CCCC4)CC2 | -54
[O-][n+]1onc2c3cc(-c4ccccc4)nnc3ccc21 | 1.69
CC1CCN(CCCOc2ccc(OCc3ccccc3)cc2)CC1.O=C(O)C(=O)O | -14.1
CCOC(=O)CSc1nc2sc(C(=O)O)c(C)c2c(=O)[nH]1 | 9.03
Cc1cccc(NS(=O)(=O)c2ccc3c(c2)NC(=O)CC(=O)N3)c1 | 18.4
CC(=O)Nc1ccc2c(c1)nc(CCN1CCC(C)CC1)n2C | 12.4
COc1ccc(-c2oc3ncn(CCN4CCOCC4)c(=N)c3c2-c2ccc(OC)cc2)cc1 | -7.75
CCNC(=O)CN(C1CCCCC1)S(C)(=O)=O | 1.29
S=c1[nH]nc(-c2ccc(Cl)cc2)n1-c1ccc(Cl)cc1 | 9.56
O=C(Nc1nc(-c2nc3ccccc3s2)cs1)C1COc2ccccc2O1 (stereo not drawn) | 13.3
C=CCn1c(COc2ccc(Cl)cc2)nnc1SCC(=O)c1c(N)n(C)c(=O)n(C)c1=O | 10.5
Cc1cc(=O)oc2c3c(cc(OCC(=O)NCc4ccco4)c12)OC(C)(C)CC3 | -1.54
CCOC(=O)C1(CCOC)CCN(Cc2ccc(C(=O)OC)cc2)CC1 | 0.201
Cc1cccc(C(=O)NC(=S)Nc2ccccc2C(=O)O)c1 | 6.08
COc1cccc(C(=O)Nc2cccc(C(C)=O)c2)c1 | 11.4

Structure (SMILES) | hERG current change (%, negative = inhibition) at 1uM [%]
CCCCN(CCCNC(=O)c1ccc(CS(=O)(=O)c2c(Cl)cccc2Cl)o1)Cc1ccccc1 | -30.5
O=C(Nc1ccc(Cl)cc1)N(CCCN1CCOCC1)Cc1cccs1 | -55
CCOc1ccccc1NC(=O)C(NCC1CCCCC1)c1ccccc1 (stereo not drawn) | 8.03
O=C(NCCCn1ccnc1)/C(=C/c1ccc(Cl)cc1)NC(=O)c1ccccc1 | -82.5
CC(=O)Nc1ccc(CN2CCC(Oc3ccc(C(=O)N4CCCC4)cc3)CC2)cc1 | -6.27
O=C(N/C(=C/c1ccccc1)C(=O)N1CCOCC1)c1ccc([N+](=O)[O-])cc1 | -19.6
N=c1nc(N)nc2n1NC(c1ccc(F)cc1)=CS2 | -3.69
Cc1ccc(C(=O)Nc2ccccc2SCC2CSc3nc4ccccc4c(=O)n32)cc1 (stereo not drawn) | -39
c1ccc(CSc2nncn2-c2ccccn2)cc1 | 7.05
O=C(c1cncc(Br)c1)N1CCN(c2ccc([N+](=O)[O-])cc2)CC1 | -62.2
CCCCC(=O)Nc1c(-c2ccc(OC)c(OC)c2)c(=O)c2ccccc2n1C | 10.7
N=c1c2c(-c3ccccc3)c(-c3ccccc3)n(Cc3ccco3)c2ncn1CCCN1CCOCC1 | -91.3
CCn1c(/C=C/Nc2ccccc2)[n+](CC)c2ccc(Cl)cc21.[I-] | -82.8
O=C(O)C(=O)O.c1ccc(COc2ccc(OCCCNC3CCCC3)cc2)cc1 | 8.41
CNC(=O)c1[nH]cnc1C(=O)N[C@@H](CC(C)C)C(=O)OCc1ccccc1 | -51.8
O=C(c1ccco1)N1CCN(CCOc2ccccc2)CC1 | 10.3
COc1cccc(-c2cccc(NC(=O)C3CCN(Cc4cccc(C)n4)CC3)c2)c1 | -46.7
COc1ccc(CNC(=O)c2cc(COc3c(F)cccc3F)on2)cc1OC | 7.12
COc1ccccc1NC(=S)NC(=O)/C=C/c1cccs1 | 12.3
COc1ccc(CCNC(=O)C(C)n2nc(C)n3c(cc4occc43)c2=O)cc1OC (stereo not drawn) | 12.2
Cc1cc(C)c2c(CN3CCN(C/C=C/c4ccccc4)CC3)cc(=O)oc2c1 | -41.5

Structure (SMILES) | hERG current change (%, negative = inhibition) at 1uM [%]
O=C(O)C(=O)O.O=C(c1ccccc1)c1ccc(OCCOCCN2CCN(Cc3ccccc3)CC2)cc1 | -82.8
Cc1ccc2[nH]c(=O)c(CN(CCCN(C)C)C(=O)Nc3ccc(Cl)cc3)cc2c1 | -62.7
COC(=O)COc1cc(C)cc2oc(=O)c3c(c12)CCCC3 | -4.18
Cc1ccc(Cn2c(=N)c(C#N)cc3c(=O)n4cccc(C)c4nc32)cc1 | -2.14
COCCCNC(=O)CN(c1cc(Cl)cc(Cl)c1)S(C)(=O)=O | 8.12
Cc1c(C(C)(C)C)s/c(=N/S(=O)(=O)c2ccccc2)n1C | 12.6
CN1CCN(CCCNC(=O)c2ccc(CSCc3cccc(Cl)c3)o2)CC1 | 1.54
CCn1c(SCC(=O)Nc2nc(C)c(C)s2)nnc1-c1cccs1 | -62.5
Cc1ccc(C(=O)Cn2c(N3CCOCC3)nc3c2c(=O)n(C)c(=O)n3C)cc1 | 5.32
COc1ccc2[nH]c(C(=O)NCc3ccccc3)c(C)c2c1.Cl | 10.3
O=C(c1ccc(F)cc1)C1CCN(Cc2ccc(F)cc2)CC1 | 2.51
CC12CCC(C(=Nc3ccc(N=C4C(=O)C5(C)CCC4C5(C)C)cc3)C1=O)C2(C)C | 8.42
CN(CCNC(=O)c1ccc(CS(=O)(=O)c2ccc(Br)cc2)o1)CCc1ccccc1 | -42
O=C(NCC1CCN(Cc2ccccc2Cl)CC1)Nc1ccccc1F | -6.32
O=C(C[n+]1ccc(C(=O)N/N=C/c2ccc(Cl)cc2Cl)cc1)c1ccccc1.[Br-] | -63.3
COc1ccc(-c2[nH]c(-c3ccc(C)cc3)nc2SCC(=O)Nc2nccs2)cc1 | 21.6
COc1ccc(C(=O)NC2CC2)cc1OC1CCN(Cc2cc(C)c(C)cc2C)CC1 | -74.1
Cc1cc(OCC(=O)NCCCN2CCCC2=O)c2c(C)cc(=O)oc2c1 | 19
O=C(CN1CCCC1=O)NCCc1ccccc1 | 8.88
COC(=O)C1=C(C)N(CCCCCC(=O)O)C(=O)NC1c1ccccc1 (stereo not drawn) | 2.67
Cc1nc2c(C)cccn2c1/C(O)=C1\C(=O)C(=O)N(CCN(C)C)C1c1ccco1 (stereo not drawn) | 11.2

Structure (SMILES) | hERG current change (%, negative = inhibition) at 1uM [%]
Cc1ccsc1/C=N/Nc1ncnc2nc[nH]c12 | -2.18
CCn1c(=N)c(C(=O)NCCCOC)cc2c(=O)n3cccc(C)c3nc21 | -47
COc1cccc(CC2(CO)CCN(Cc3cccn3-c3cccnc3)CC2)c1 | -6.04
CSc1cccc(NC(=S)N(CCCN2CCCC2)Cc2cccs2)c1 | -17.9
O=S(=O)(NCC(c1cccnc1)N1CCN(Cc2ccccc2)CC1)c1ccc(Cl)cc1 (stereo not drawn) | -60.6
CC(NC(=O)C(=O)NCCN1CCN(C(=O)c2ccc([N+](=O)[O-])cc2)CC1)c1ccccc1 (stereo not drawn) | -67.8
CN(C)S(=O)(=O)c1ccc2nnn(O)c2c1 | 7.89
O=C(COc1ccc(-n2ccnc2)cc1)Nc1cccc(Cl)c1 | -3.13
CCN(CC1CCCO1)C(=O)c1cc(COc2ccc(OC)cc2Cl)on1 (stereo not drawn) | 5.36
Cc1ccc(CNC(=O)C2CCCC2)cc1 | 10.4
CC(C)(C)n1ncc2c(=O)n(Cc3cccc(Cl)c3)cnc21 | -10.1
COc1ccc(N2C(=O)C(Cl)=C(N3CCCC(C)C3)C2=O)cc1 (stereo not drawn) | 9.04
O=C(O)CN1CCN(c2ncc(C(F)(F)F)cc2Cl)CC1 | 12.6
COc1ccc(CCN(C)CC(O)COc2ccc(C(C)=O)cc2OC)cc1OC (stereo not drawn) | 8.67
OCC1(Cc2ccccc2)CCN(C2CCN(c3ccccc3F)CC2)CC1 | -38.5
Cc1ccnc(NC(=O)Cn2cc([N+](=O)[O-])cn2)c1 | 10.4
COc1ccc(C)cc1NC(=O)COC(=O)C1CCN(C(=O)c2ccc(Cl)cc2)CC1 | -57.7
O=C(CN1CCCC1)Nc1ccc(OCc2ccccc2)cc1 | 8
